Assay results from the supplement of paper PMC11732987, “Enantioselective OTUD7B fragment discovery through chemoproteomics screening and high-throughput optimisation” (Communications Chemistry, 2025).

How the values were obtained:
Test in all cases: log2 ratio of Biotin-Ahx-Ub-VS probe labelling (fragment/DMSO); higher = less target engagement (more negative = stronger competition), active = hit call of the paper (q ≤ 0.05, log2 ratio ≤ -1)
Settings in all cases: compound concentration: 200 uM; treatment time: 3 h
USP19 = molecular target: T1, USP19 (UniProt O94966)
T1 sequence (whole entry): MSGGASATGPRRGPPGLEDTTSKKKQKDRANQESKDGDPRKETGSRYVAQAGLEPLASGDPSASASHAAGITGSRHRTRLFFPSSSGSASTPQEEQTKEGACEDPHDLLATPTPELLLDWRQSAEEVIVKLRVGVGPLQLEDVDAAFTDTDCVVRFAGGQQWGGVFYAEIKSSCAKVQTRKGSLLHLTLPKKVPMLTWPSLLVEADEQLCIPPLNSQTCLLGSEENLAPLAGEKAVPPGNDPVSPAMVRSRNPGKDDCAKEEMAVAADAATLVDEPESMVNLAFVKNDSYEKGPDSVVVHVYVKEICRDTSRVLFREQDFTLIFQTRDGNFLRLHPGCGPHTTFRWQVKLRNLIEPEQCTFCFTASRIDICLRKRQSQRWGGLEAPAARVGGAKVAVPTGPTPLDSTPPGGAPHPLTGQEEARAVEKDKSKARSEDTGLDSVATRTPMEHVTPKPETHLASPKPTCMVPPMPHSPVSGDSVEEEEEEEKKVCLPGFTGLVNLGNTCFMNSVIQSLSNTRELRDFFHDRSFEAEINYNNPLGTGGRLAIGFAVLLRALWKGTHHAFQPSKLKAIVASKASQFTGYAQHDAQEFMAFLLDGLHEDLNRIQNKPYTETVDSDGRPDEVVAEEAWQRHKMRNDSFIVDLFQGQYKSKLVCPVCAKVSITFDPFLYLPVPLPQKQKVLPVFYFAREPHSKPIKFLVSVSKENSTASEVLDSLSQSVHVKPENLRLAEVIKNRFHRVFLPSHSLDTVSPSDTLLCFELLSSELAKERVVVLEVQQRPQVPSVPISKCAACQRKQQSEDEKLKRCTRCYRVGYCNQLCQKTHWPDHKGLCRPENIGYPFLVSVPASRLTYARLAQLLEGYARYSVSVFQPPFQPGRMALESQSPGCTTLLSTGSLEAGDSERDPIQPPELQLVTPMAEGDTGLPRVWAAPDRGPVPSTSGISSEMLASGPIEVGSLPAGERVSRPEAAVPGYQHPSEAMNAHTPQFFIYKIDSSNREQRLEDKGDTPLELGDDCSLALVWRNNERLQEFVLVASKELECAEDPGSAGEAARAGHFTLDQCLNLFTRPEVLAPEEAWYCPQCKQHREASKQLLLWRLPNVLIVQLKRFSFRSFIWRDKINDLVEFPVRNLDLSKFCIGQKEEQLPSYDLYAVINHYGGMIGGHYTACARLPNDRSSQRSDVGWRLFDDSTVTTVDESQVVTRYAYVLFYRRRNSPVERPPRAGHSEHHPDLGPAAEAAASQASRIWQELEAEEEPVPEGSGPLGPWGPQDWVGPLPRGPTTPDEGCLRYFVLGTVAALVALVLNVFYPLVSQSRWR
How it was run: (§1)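 Labelled DUBs from HEK293T lysate were NeutrAvidin-enriched, digested with LysC and trypsin, and run by diaPASEF LC-MS/MS. Before that, each 495 µg sample in Tris/CHAPS/IGEPAL buffer with protease inhibitors was treated in triplicate with fragment at 200 µM or vehicle for 3 h, then with Biotin-Ahx-Ub-VS at 0.5 µM final for 1 h. Values are average log2 ratios of fragment over vehicle by unpaired t-test, based on global-median-normalised Spectronaut label-free quantities from proteins with ≥2 unique peptides.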

USP22 = molecular target: T2, USP22 (UniProt Q9UPT9)
T2 sequence (whole entry): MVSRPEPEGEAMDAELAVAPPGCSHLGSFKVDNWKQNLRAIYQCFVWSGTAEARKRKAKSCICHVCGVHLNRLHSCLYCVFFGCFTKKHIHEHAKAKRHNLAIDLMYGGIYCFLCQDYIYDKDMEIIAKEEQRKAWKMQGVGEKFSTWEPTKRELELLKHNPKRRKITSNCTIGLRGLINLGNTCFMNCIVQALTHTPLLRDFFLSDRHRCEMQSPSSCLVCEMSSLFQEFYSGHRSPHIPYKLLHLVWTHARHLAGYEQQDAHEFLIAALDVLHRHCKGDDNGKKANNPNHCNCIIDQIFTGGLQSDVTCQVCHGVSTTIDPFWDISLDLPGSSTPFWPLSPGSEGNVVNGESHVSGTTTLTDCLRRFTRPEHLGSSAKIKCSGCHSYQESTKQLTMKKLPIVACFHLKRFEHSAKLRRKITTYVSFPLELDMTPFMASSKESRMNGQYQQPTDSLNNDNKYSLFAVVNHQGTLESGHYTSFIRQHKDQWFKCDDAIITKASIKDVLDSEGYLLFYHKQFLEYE
How it was run: as §1

USP24 = USP24 (UniProt Q9UPU5)
Chain of USP24 (Q9UPU5 whole entry): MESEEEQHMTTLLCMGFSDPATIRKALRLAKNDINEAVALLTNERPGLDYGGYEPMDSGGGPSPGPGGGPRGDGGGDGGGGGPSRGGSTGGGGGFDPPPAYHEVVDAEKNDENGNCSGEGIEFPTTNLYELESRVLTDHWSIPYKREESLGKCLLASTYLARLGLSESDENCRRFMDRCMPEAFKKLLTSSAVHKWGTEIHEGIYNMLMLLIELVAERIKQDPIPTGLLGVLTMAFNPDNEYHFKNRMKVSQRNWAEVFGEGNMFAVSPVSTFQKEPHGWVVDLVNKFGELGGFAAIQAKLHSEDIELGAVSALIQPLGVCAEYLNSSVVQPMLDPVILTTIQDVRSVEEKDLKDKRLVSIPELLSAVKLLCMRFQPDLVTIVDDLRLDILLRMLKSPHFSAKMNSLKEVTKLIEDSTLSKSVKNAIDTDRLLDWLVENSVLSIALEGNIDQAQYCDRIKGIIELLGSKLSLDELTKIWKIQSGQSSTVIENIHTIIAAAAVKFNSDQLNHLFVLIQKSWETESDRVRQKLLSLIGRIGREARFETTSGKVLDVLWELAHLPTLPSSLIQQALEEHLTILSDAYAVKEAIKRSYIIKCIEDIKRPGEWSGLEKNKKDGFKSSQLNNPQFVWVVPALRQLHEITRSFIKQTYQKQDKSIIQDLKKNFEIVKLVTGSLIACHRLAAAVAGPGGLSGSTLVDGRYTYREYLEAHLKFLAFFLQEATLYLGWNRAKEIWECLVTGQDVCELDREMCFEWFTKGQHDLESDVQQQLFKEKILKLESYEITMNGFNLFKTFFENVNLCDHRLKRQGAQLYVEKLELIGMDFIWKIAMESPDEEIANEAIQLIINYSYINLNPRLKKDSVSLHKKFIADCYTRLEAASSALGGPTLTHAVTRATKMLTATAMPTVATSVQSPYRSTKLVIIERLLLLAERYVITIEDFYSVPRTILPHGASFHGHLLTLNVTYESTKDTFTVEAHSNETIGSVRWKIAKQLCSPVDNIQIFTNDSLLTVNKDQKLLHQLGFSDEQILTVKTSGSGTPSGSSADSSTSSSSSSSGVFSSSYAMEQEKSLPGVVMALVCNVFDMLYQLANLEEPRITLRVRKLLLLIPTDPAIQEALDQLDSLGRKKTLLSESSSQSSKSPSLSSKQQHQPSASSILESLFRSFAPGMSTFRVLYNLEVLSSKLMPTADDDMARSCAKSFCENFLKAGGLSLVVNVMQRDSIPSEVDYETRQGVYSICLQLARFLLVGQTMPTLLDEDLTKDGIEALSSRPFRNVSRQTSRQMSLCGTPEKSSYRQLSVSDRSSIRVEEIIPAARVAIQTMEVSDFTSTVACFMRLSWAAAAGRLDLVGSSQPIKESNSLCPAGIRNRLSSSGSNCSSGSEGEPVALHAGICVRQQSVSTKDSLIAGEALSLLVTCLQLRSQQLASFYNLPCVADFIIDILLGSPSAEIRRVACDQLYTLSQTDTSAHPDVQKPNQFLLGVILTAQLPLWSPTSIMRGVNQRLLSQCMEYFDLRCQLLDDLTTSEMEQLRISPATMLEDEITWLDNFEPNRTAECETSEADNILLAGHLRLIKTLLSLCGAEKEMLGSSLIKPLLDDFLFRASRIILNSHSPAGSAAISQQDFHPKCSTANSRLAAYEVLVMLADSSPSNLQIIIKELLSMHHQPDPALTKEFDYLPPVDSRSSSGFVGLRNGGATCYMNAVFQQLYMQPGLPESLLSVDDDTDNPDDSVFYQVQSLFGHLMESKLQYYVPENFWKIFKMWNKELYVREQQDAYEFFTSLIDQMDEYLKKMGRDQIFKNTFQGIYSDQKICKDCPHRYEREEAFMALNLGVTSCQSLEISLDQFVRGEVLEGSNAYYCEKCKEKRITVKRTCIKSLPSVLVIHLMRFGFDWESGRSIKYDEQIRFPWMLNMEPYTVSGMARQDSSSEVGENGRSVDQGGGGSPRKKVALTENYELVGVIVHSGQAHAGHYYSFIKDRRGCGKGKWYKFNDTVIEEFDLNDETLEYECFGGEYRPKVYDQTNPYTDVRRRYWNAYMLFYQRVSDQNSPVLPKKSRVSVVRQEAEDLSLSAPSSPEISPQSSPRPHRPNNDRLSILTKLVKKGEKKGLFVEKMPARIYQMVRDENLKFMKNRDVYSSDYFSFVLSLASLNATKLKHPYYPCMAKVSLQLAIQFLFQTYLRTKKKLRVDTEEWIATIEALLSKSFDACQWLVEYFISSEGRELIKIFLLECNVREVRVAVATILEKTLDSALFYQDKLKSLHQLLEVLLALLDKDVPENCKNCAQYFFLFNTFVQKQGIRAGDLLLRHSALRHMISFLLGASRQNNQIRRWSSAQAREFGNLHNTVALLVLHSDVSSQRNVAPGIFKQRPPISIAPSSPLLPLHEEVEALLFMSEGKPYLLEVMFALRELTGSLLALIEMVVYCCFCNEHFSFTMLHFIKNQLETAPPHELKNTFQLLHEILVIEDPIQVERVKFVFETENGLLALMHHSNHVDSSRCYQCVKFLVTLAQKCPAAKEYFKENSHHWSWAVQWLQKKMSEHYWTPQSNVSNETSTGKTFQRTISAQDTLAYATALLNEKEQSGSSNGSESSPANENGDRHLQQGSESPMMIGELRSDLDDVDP
How it was run: as §1

USP25 = molecular target: T3, USP25 (UniProt Q9UHP3)
T3 sequence (whole entry): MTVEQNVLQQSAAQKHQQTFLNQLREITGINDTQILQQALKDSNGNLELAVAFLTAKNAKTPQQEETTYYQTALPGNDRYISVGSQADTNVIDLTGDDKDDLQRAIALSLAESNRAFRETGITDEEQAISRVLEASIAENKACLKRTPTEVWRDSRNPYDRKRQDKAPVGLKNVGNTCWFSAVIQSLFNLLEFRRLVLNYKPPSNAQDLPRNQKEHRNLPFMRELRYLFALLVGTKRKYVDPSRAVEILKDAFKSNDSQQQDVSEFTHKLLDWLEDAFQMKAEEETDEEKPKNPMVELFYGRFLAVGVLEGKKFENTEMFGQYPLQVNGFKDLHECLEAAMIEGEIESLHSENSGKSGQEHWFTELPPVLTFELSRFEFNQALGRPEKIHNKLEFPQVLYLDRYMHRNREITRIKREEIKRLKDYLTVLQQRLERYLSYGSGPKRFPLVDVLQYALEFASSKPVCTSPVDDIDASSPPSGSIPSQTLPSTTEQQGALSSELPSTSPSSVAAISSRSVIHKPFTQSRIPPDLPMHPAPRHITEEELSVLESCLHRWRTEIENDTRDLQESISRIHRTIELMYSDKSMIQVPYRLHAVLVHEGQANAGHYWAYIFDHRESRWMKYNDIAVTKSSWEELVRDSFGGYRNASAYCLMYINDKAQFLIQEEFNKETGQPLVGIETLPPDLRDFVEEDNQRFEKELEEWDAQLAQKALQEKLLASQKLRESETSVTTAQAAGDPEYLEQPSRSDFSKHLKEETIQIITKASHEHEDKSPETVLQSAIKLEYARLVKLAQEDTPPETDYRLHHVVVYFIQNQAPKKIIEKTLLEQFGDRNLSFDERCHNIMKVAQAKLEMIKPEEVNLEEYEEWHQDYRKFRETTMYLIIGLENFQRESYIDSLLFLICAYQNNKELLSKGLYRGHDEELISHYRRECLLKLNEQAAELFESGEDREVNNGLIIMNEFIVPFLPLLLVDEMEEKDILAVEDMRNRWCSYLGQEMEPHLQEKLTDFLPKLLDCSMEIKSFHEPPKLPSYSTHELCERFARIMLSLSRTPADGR
How it was run: as §1

USP28 = molecular target: T4, USP28 (UniProt Q96RU2)
T4 sequence (whole entry): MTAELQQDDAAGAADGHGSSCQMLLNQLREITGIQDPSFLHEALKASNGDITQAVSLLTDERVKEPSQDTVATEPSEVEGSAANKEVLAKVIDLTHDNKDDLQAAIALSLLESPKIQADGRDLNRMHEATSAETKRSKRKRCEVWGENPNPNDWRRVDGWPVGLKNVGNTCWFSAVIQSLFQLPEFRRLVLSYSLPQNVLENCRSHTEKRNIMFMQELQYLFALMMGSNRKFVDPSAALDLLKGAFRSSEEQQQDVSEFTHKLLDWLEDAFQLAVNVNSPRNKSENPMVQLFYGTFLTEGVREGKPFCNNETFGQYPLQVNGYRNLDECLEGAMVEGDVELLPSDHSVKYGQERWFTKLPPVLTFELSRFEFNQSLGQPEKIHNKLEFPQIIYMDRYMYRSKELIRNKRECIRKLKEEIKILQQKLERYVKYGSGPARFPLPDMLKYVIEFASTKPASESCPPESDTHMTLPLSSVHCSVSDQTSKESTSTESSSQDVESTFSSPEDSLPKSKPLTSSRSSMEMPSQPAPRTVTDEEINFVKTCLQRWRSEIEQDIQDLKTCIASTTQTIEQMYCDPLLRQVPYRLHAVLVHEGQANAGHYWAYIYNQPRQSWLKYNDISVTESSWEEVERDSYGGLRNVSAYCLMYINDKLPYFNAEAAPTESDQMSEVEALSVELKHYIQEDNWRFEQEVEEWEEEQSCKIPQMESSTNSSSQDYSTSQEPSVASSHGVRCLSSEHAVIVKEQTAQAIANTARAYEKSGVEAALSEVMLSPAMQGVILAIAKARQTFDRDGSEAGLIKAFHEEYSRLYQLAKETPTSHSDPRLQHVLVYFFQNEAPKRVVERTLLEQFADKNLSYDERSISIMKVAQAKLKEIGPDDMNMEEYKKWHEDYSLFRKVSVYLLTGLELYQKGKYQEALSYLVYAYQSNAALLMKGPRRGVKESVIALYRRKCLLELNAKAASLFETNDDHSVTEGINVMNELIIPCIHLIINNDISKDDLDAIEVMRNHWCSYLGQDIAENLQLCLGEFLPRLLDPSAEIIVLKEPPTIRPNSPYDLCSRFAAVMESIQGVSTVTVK
How it was run: as §1

Measured: log2 ratio of Biotin-Ahx-Ub-VS probe labelling

O=C(O)C1Cc2ccccc2CN1C(=O)CCl (stereo not given)
inactive: USP19 -0.32 | USP22 0.112 | USP24 -0.348 | USP25 -0.37 | USP28 -0.576
